Measurements: PubChem BioAssay AID2320 (National Center for Advancing Translational Sciences (NCATS), 2010)
Results filed as inconclusive are left out. Calls of active or inactive are those of the source. Calls follow the shape of the full dose curve.

Assay: A qHTS for Small Molecule Inhibitors of Shiga Toxin (Confirmatory); also: nearly all actives have a fitted effect of over 75% in size; as to activity, positive = inhibition of toxin: 0% is about no effect
Conditions: Cell-based Shiga toxin protection reporter assay; series mostly up to 38.3 µM; activity, positive = inhibition of toxin: at the top concentration
Potency is read from the fitted curve at half-maximal effect.

| SMILES | activity, positive = inhibition of toxin | Potency |
| --- | --- | --- |
| Cc1ccc(-c2nnc(SCC(=O)NC3CCCC3)n2C)cc1 | -30.6% (inactive) |  |
| CCC(C)C1C(C#N)=C(N)OC2=C1C(=O)CC(C)(C)C2 (stereo not given) | 15.3% (inactive) |  |
| CCCCOC(=O)c1ccc(N=Nc2c(C)c(C#N)c(O)[nH]c2=O)cc1 |  | 15.9 µM (active) |
| CCOC(=O)c1[nH]c2ccc(OC)cc2c1NC(=O)C(C)N1CCC2(CC1)OCCO2 (stereo not given) | -37.1% (inactive) |  |
| CCOC(=O)C1(CCCc2ccccc2)CCN(C(=O)CCn2cncn2)CC1 | 14.8% (inactive) |  |
| Cc1oncc1-c1csc(-c2ccccc2Cl)n1 |  | 7.98 µM (active) |
| C/C1=C\[C@@H](O)C(C(C)C)C(OC(=O)c2ccc(O)cc2)C/C(C)=C/CC1 (stereo not given in full) |  | 17.9 µM (active) |
| COc1cccc(C(=O)NNC(=O)C2CC(C)=C(C)CC2C(=O)O)c1 (stereo not given) | -47.7% (inactive) |  |
| NC(=O)C1CCN(C(=O)C2c3ccccc3C(=O)N3CCc4ccccc4C23)CC1 (stereo not given) | -53.8% (inactive) |  |
| COc1ccc(C(=O)CC(=O)C(=O)Nc2ccc(C)cc2Cl)cc1 | 17.8% (inactive) |  |
| CCn1cc(C(=O)NCc2ccccc2Cl)cn1 | -9.3% (inactive) |  |
| CSc1ccc(/C=C/C(=O)N2CCN(c3ccccn3)CC2)cc1 | -0.0265% (inactive) |  |
| O=C(Cc1cccs1)Nc1nc(-c2ccc(F)c(F)c2)cs1 |  | 6.34 µM (active) |
| O=C(NCC1CCCO1)Nc1ccc2c(c1)OCO2 (stereo not given) |  | 22.5 µM (active) |
| Fc1ccccc1N=C1Nc2cccc3cccc1c23 | 35% (inactive) |  |
| COc1ccccc1C(=O)Nc1nnc(SCC(=O)Nc2ccc3c(c2)oc2ccccc23)s1 |  | 3.18 µM (active) |
| O=C1C(Cl)=C(Nc2ccccc2)C(=O)c2ccccc21 |  | 3.18 µM (active) |
| COc1ccc2nc3cc(Cl)ccc3c(NCCCN3CCN(CCCNc4c5ccc(Cl)cc5nc5ccc(OC)cc45)CC3)c2c1 | -9.56% (inactive) |  |
| CC1=C(C)C(OCCBr)N(c2cc(O)c(Cl)cc2F)C1=O (stereo not given) | -15.1% (inactive) |  |
| O=C(NCCCO)/C(=C\c1ccco1)NC(=O)c1ccco1 | 21.2% (inactive) |  |
